We go through 40 compounds from PubChem BioAssay (NCATS).

Records with an inconclusive call do not appear. A call without a number means that no potency is given here. Calls of active or inactive are those of the source. Calls follow the shape of the dose curve; as a rule, active = well fitted inhibition curve with a large enough effect; inconclusive = small, poorly fitted or top-dose-only effect, or effect the other way; inactive = flat fitted curve, though single readings scatter.
Potency is read from the fitted curve at half-maximal effect.

The nature of the experiment: qHTS for Inhibitors of Plasmodium falciparum (CP250) proliferation (AID 504320). As to conditions: P. falciparum CP250 in erythrocytes, SYBR Green DNA, 72 h; series mostly up to 6.7 µM. The source says:
Plasmodium falciparum is a virulent malarial parasite that kills 1-2 million people worldwide each year. Malaria not only inflicts tremendous suffering and morbidity on the human population, but has dramatically influenced the course of civilization with profound sociological and economic implications (Shah, S. 2010). Transmitted by mosquitoes, the sporozoite form of the parasite enters the blood stream to infect hepatocytes, where they become merozoites that infect red blood cells (erythrocytes). Within erythrocytes, merozoites begin a […] cycle of growth and division, after which the parasite is released to infect new red blood cells. Gametocytes, which form within erythrocytes as well, circulate in the bloodstream and are ingested by the mosquito, thereby completing the life cycle (see CDC website). To profile malarial lines for differential chemical responses and to identify inhibitors of malarial growth, an assay that measures P. falciparum growth and replication within erythrocytes was employed. This assay uses a DNA binding fluorescent dye (SYBR Green) to detect parasite DNA following cell lysis. Because mature erythrocytes lack DNA, only Plasmodium-derived DNA is detected. The P. falciparum line cp250, derived from a malarial isolate from Cambodia, (Mu, J., et al. 2010) was added to the panel of lines, Dd2, HB3, 7G8 and GB4 in this study. Laboratory of Assay Development and Screening Technology [ADST] and NIH Chemical Genomics Center [NCGC] Boston University, Chemistry Department, Center for Chemical Methodology and Library Development [CMLD-BU] NIH National Institute of Allergy and Infectious Diseases [NIAID]
ADST Assay Protocol Summary: The 1536-well SYBR Green viability assay was based on the method of Bennett et al (2004) and described previously in 1536-well format (Yuan J., et al. 2009). For screening 3 ul culture medium was dispensed into 1536 well black clear bottom plates (Aurora Biotechnologies) using a Multidrop Combi (Thermo Fisher Scientific Inc.), 23 nL compounds in DMSO were added by a pin transfer (Cleveland, P.H. and Koutz, P.J, 2005) using a pin tool-based delivery system (Kalypsys), and 5 ul of erythrocytes infected with P. falciparum one of five lines (cp250, Dd2, HB3, 7G8 or GB4, 0.3% parasitemia, 2.5% hematocrit final concentration) were added. The plates were incubated at 37C in a humidified incubator in 5% CO2 for 72 h, and 2 ul lysis buffer (20 mM Tris HCl, 10 mM EDTA, 0.16% saponin, 1.6% triton X, 10X SYBR Green I (supplied as 10,000X final concentration by Invitrogen) was added to each well. The plates were mixed for 25 sec with gentle shaking and incubated overnight at room temperature in the dark. The following morning, fluorescence intensity at 485(14) nm excitation and 535(25) nm emission wavelengths was measured on an EnVision (Perkin Elmer) plate reader. Plate reads were normalized relative to the control inhibitor (0.29 uM artemisinin) and vehicle (DMSO) wells present on each plate and then corrected by an algorithm using vehicle-only control plates at the beginning and end of the compound plate stack. References Shah, S. (2010). The Fever: how malaria has ruled humankind for 500,000 years. New York, Sarah Crichton Books. CDC web site, http://www.cdc.gov/malaria/about/biology/index.html Mu, J., Myers, R.A., Jiang, H., Liu, S., Ricklefs, S., Waisberg, M., Chotivanich, K., Wilairatana, P., Krudsood, S., White, N.J., et Plasmodium falciparum genome-wide scans for positive selection, recombination hot spots and resistance to antimalarial drugs Nature Genetics 2010, 42, pp 268-271 Bennett TN, Paguio, M., Gligorijevic, B., Seudieu, C., Kosar, A. D., Davidson, E., and Roepe, P. D. Novel, rapid, and inexpensive cell-based quantification of antimalarial drug efficacy Antimicrobial Agents Chemother. 2004, 48(5): pp 1807-10 Yuan J, Johnson RL, Huang RL, Wichterman J, Jiang HY, Hayton K, Fidock DA, Wellems TE, Inglese J, Austin CP, Su XZ. […]
In general terms: qHTS replaces the single test concentration by a dilution series.
Consider `Cc1cc2c(nc1C)CCCCN2C[C@H](C)ON=C1[C@H]2CCn3c(=O)n(-c4ccccc4)c(=O)n3[C@@H]2[C@H](O)[C@@H]2O[C@H]12`, for which the Potency result is “inactive”.
As for `COC(=O)[C@H](COC(C)(C)C)NC(=O)O[C@@H]1C(=O)c2cc(Br)ccc2O[C@H]1c1ccc2c(c1)OCO2`, the Potency result was “inactive”.
Consider `COC(=O)N(C=Cc1ccc(OC)cc1)CCc1ccc(OC)c(OC)c1`, for which the Potency entry was “inactive”.
With `C=C(CCN1C=C(C(C)=O)C(c2ccccc2)NC1=O)c1ccccc1` (stereo not given) the entry was “inactive”; with `CCN1C(=NCCc2cccnc2)NC(c2ccccc2)C(C(=O)OC)=C1C` (stereo not given), “inactive”; with `C=C(C)C(=O)OC[C@@H]1CN2[C@H](c3ccc(Br)cc3)[C@H](C)CC[C@H]2C(=O)O1`, “inactive”.
As for `CCCCCCCc1cc2ccccc2c2c(C=O)c(CCCC)c(C(=O)OC)n12`, the entry is “inactive”; as for `C=CC1=C2C=C(C3CC3)N(CC(C)C)C=C2C(=O)C(C)(OC(=O)c2ccco2)C1=O` (stereo not given), “inactive”.
On to `C=CCNC(=O)N1CCc2nc(-c3ccc(OC)cc3C)c3c(c2C1)CO[C@@H](c1ccccc1)C3`, for which the Potency entry is “inactive”.
As for `C[C@@H]1CC[C@H]2C(=O)N(Cc3cccc([N+](=O)[O-])c3)C[C@@H](O)CN2[C@@H]1c1ccc(Br)cc1`, the Potency result was “inactive”.
With `COC(=O)CCCC1=CC2=CC(=O)C(C)(OC(=O)c3cccs3)C(=O)C2=CN1CCc1ccccn1` (stereo not given) the entry was “inactive”; with `C=CCN1c2ccccc2[C@]23C[C@@H](C(=O)OC)N(C(=O)Nc4ccc(C(F)(F)F)cc4)C2=NC(C(=O)OC)=C(C(=O)OC)[C@H]13`, “inactive”.
As for `CC1(OC(=O)CCc2ccccc2)C(=O)C=C2C=C(c3ccc(C#N)cc3)N(CC3CC3)C=C2C1=O` (stereo not given), the entry is “inactive”; as for `CC(C)[C@@H](OCc1ccccc1)[C@H](C)C=NOC[C@@H](O)[C@H]1O[C@@H]2OC(C)(C)O[C@H]2[C@@H]1O`, “inactive”.
For the compound `C=CCOC(=O)N[C@H](c1ccccc1)[C@H](C)C=CCC(=O)OC`, the Potency result is “inactive”.
In the case of `CC1(OC(=O)C2CCCC2)C(=O)C=C2C=C(c3ccsc3)N(Cc3ccccc3)C=C2C1=O` (stereo not given), the Potency result was “inactive”.
With `CCCCCCCC1=Cc2ccc(F)cc2C(C(C(=O)OC)C(=O)OC)N1C(=O)OC` (stereo not given) the entry was “inactive”; with `COC(=O)C1=C(C(=O)OC)[C@@H]2N(Cc3ccccc3)c3ccccc3[C@@]23C[C@@H](C(=O)OC)N(C(=O)c2cccs2)C3=N1`, “inactive”; with `C[C@H]1Cc2c(-c3ccccc3)nc3c(c2CO1)CN(C(=O)NCc1ccco1)CC3`, “inactive”.
Regarding `CC#CCC1(C(=O)OC)C(=O)NC[C@H]1c1ccccc1` (stereo not given in full), the Potency result was “inactive”.
With `C(#C[C@@H]1C=C[C@H]2OC(c3ccccc3)OC[C@H]2O1)c1ccccc1` (stereo not given in full) the entry was “inactive”; with `C=CC[C@@H]1C=C[C@@H](Oc2ccc(OC)cc2)[C@H](COC(=O)c2ccc(Br)cc2)O1`, “inactive”.
Take `Oc1c(CN2CCOCC2)cc2c(c1-c1c(O)c(CN3CCOCC3)cc3c1CCCC3)CCCC2`: the Potency entry was “inactive”.
With `COC1=C[C@H](C(=O)NCCOC(C)=O)[C@H](C)[C@@H](c2ccccc2)CC1=O` the entry was “inactive”; with `COC(=O)N1C2CC3(C)CC(=O)CC1(C)C3c1ccccc12` (stereo not given), “inactive”.
As for `CC(CCC(=O)OC[C@H]1O[C@H](C#Cc2ccccc2)C=C[C@H]1Oc1ccc(C)cc1)=NOC[C@@H](O)COCc1ccco1`, the Potency entry was “inactive”.
With `CC1(OC(=O)c2cnc3ccccc3n2)C(=O)C=C2C=C(c3ccc(C#N)cc3)OC=C2C1=O` (stereo not given) the entry was “inactive”; with `CCC(C)CN1C(=O)NC(CCc2ccccc2)C(C(C)=O)=C1C` (stereo not given), “inactive”.
Turning to `N#Cc1ccc2c(c1)C[C@]1(CCCCN3C(=O)c4ccccc4C3=O)Oc3c(c(=O)oc4ccccc34)[C@H]2O1`, the Potency result was “inactive”.
For `COCCN1C(=O)C2=C(C1=O)C1N(C)c3ccccc3[C@@]13C[C@@H](CO)N=C3N2` (stereo not given in full), the Potency result is “inactive”.
As for `C=CCC12OC3(OC)CC1[C@H](C)[C@@H](c1ccccc1)C2[C@@]3(C)O` (stereo not given in full), the entry is “inactive”.
As for `COC(=O)N[C@@H](c1ccc(Br)cc1)C(C(=O)OC)C(=O)OC`, the entry is “inactive”.
On to `COc1cc2c(cc1OC)[C@@H]1O[C@](CCCCN3C(=O)c4ccccc4C3=O)(C2)OC2=C1C(=O)CC(C)(C)C2`, for which the Potency is 1510 nM (active).
For the compound `C=CCCN1C(=O)NC(c2ccccc2)C(C(=O)OC)=C1C` (stereo not given), the Potency entry is “inactive”.
As for `COc1ccc(-c2ccc3c(n2)CCCN3CC(O)CN2CCCc3nc(C)c(C)cc32)cc1` (stereo not given), the entry is “inactive”.
With `C[C@@H](ON=C1[C@H]2CCn3c(=O)n(-c4ccccc4)c(=O)n3[C@@H]2[C@H](O)[C@@H]2O[C@H]12)c1cn([C@@H]2COC[C@@H]2O)nn1` the entry was “inactive”.
With `COc1cc(OC)c2c(c1)OC1Cc3cc(OC)c(OC)cc3C2O1` (stereo not given) the entry was “inactive”; with `COC(=O)CC1c2ccccc2C(Cc2ccc3c(c2)OCO3)=C(C)N1C(=O)OC` (stereo not given), “inactive”; with `COC(=O)NC(c1ccccc1)c1c[nH]c2ccccc12` (stereo not given), “inactive”.
For `C=CCC(O)(C#Cc1ccccc1)c1ccccc1` (stereo not given), the Potency entry is “inactive”.
